Our source for the activation, Potency and activity change, negative = inhibition values is PubChem BioAssay (NCATS).

Inconclusive results are not listed. A number with no mark means an inactive call. Calls of active or inactive are those of the source. Calls come from the whole dose curve; as a rule, active = well fitted curve in the direction sought with a large enough effect; inconclusive = small, poorly fitted or top-dose-only effect, or another doubt; inactive = no such curve, though single readings can be large; an effect the other way counts as inactive or inconclusive. Numbered stars: 1 amine (or outer) side, 2 acyl side, 3 side chain; on linkers, the order of the positions; unused ones are H or OH. Square brackets hold non-standard residues; d marks the D form. Peptide text beside a SMILES is read from it. X3 = CC(CC(O[*:1])C(=O)[*:2])C(=O)O; NMeV = CN[CH](C(=O)O)C(C)C; NMeA = CN[CH](C)C(=O)O; βAla = NCCC(=O)O

Assay [1] concerns the target Cellular tumor antigen p53 (Homo sapiens) (UniProt P04637). As to the kind of experiment: Primary qHTS for small molecule compounds that upregulate eGFP-tagged delta133p53alpha (in N-terminal) cells. (AID 2060322).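 For activation: cells pre-induced with doxycycline then dosed without doxycycline; series mostly up to about 56 µM; 0% = DMSO vehicle and 100% = reference activator.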 Note: nearly all actives have a fitted effect of over 75% in size. Note: potency is the fitted concentration of half-maximal effect. The conditions noted are these: NCI-H358 eGFP-delta133p53alpha fluorescence, 24 h; activation: stronger effect = higher value. The method in brief:
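NCI-H358 cells pre-induced 24 h with 10 ng/ml doxycycline for eGFP-delta133p53alpha, plated dox-free and exposed 24 h at 37C to titrated compounds. Fixed, Hoechst-stained; gated GFP peak intensity by laser scanning cytometry, normalized to DMSO (0%) and 57.5 uM 5-azacytidine (100%).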

The target in assay [2] is Aldehyde dehydrogenase, mitochondrial (Homo sapiens) (UniProt P05091). As to the kind of experiment: qHTS for Inhibitors of the Aldehyde Dehydrogenase Family (ALDH2) Primary screen (AID 2061308).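 Note: plate controls were vehicle for no effect and reference inhibitor for full effect; nearly all actives have a fitted effect of over 55% in size.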
Assay [3] addresses Retinaldehyde dehydrogenase 3 (Homo sapiens) (UniProt P47895). As to the kind of experiment: qHTS for Inhibitors of the Aldehyde Dehydrogenase Family (ALDH1A3) Primary screen (AID 2061315).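 Note: plate controls were DMSO vehicle for no effect and reference inhibitor for full effect.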

Sequence of Cellular tumor antigen p53 (Homo sapiens) (P04637 whole entry, looked up): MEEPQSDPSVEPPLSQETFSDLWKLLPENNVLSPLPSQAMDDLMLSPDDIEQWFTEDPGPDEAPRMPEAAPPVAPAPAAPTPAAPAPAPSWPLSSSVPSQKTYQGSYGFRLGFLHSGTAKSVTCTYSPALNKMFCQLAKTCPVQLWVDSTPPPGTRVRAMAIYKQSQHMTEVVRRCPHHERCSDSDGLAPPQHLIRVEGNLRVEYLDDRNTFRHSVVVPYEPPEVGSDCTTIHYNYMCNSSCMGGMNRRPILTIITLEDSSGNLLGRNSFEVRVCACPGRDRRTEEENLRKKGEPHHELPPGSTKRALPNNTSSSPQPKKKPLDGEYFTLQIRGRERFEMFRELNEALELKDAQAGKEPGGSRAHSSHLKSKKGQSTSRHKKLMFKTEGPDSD

For the molecule `CCOP(=O)(OCC)Oc1ccc2c(C)cc(=O)oc2c1`, in assay [1], the activation was 6.33%. Further, the Potency entry in assay [2] and in assay [3] was “inactive” each time.

Consider `CC(C)(C)[C@]1(O)C[C@@H]2OC(=O)C[C@@]23C(=O)O[C@@H]2OC(=O)[C@@H](O)[C@]213`, for which the activation in assay [1] was -1.79%. Besides, the Potency result in assay [2] and in assay [3] was “inactive” in each case.

Take `O=C1Nc2ccc3ncsc3c2/C1=C/c1cnc[nH]1`: the Potency in assay [1] is 2.39 µM (active). For the same molecule, the Potency result in assay [2] and in assay [3] was “inactive” each time.

On to `COC(=O)[C@@]1(C)C(=O)C=C[C@]2(C)c3c(O)cc(C(C)C)cc3[C@H](O)[C@@H](OC(C)=O)C12` (some centres not stated), for which the activation in assay [1] was -3.05%. In addition, the Potency entry in assay [2] and in assay [3] was “inactive” each time.

In the case of `CCC1NC(=O)C2C(Cl)C(Cl)CN2C(=O)C(C(C)O)NC(=O)CC(c2ccccc2)NC(=O)C(CO)NC1=O` (configuration not stated), the activation in assay [1] was 8.93%. Further, the Potency entry in assay [2] and in assay [3] was “inactive” throughout.

Turning to `C=CCN1CCC2(C)c3cc(O)ccc3C[C@H]1[C@H]2C`, the activation in assay [1] is -5%. Besides, the Potency entry in assay [2] and in assay [3] was “inactive” throughout.

With `C=C(C)C(=O)O[C@H]1[C@@H]2[C@H](C)C(=O)O[C@@H]2C[C@@H](C)[C@@H]2C=CC(=O)[C@]21C`, in assay [1], the Potency is 13.2 µM (active). The Potency entry in assay [2] and in assay [3] was “inactive” throughout.

Consider `COC(=O)[C@@]12C(=O)C(C)C(=O)[C@]1(C)C(C)=C[C@H]1[C@]3(C=O)CC[C@H](OC(C)=O)C(C)(C)[C@H]3CC[C@@]12C` (some centres not stated), for which the activation in assay [1] is 19.1%. Moreover, the Potency entry in assay [2] and in assay [3] was “inactive” in each case.

`C[C@]12CC[C@H](O)CC1=CC[C@@H]1C2CC[C@]2(C)[C@@H](C3=CC(=O)OC3)CC[C@]12O` (some centres not stated): in assay [1], the activation was 2.29%. The Potency result in assay [2] and in assay [3] was “inactive” each time.

Regarding `CC(=O)OC[C@]12C[C@H](OC(C)=O)C(C)=C[C@H]1O[C@@H]1[C@H](O)[C@@H](O)[C@@]2(C)[C@]12CO2`, the Potency in assay [1] is 0.467 µM (active). Moreover, the Potency entry in assay [2] and in assay [3] was “inactive” each time.

As for `C[C@@]12C[C@@H](c3ccoc3)OC(=O)C1CC[C@]1(C)[C@H]2[C@H]2C=C[C@]1(O)C(=O)O2` (some centres not stated), in assay [1], the activation was -2.29%. The Potency entry in assay [2] and in assay [3] was “inactive” each time.

Turning to `COC1=CC(=O)O[C@@H](CCc2ccccc2)C1`, the activation in assay [1] was -13.4%. Moreover, the Potency result in assay [2] and in assay [3] was “inactive” each time.

As to `Clc1ccc([C@]23CNC[C@H]2C3)cc1Cl`, in assay [1], the activation is -21.7%. For the same molecule, the Potency entry in assay [2] and in assay [3] was “inactive” throughout.

In the case of `CN1C(=O)N(c2ccc(C#N)c(C(F)(F)F)c2)C(=O)[C@]1(CO)c1ccccc1`, the activation in assay [1] is 17%. The Potency result in assay [2] and in assay [3] was “inactive” throughout.

`CC(C)(C)c1cc(C(C)(C)C)c2c(c1)C(O)(C(F)(F)F)C(=O)O2` (configuration not stated): the activation in assay [1] is 23.2%. Besides, the Potency entry in assay [2] and in assay [3] was “inactive” each time.

Take `C[N@@+]1(CC2CC2)CC[C@]23c4c5ccc(O)c4O[C@H]2C(=O)CC[C@@]3(O)[C@H]1C5`: in assay [1], the activation is -5.67%. The Potency result in assay [2] and in assay [3] was “inactive” throughout.

Regarding `CC(C)(O)/C=C/C(=O)[C@](C)(O)[C@H]1[C@H](O)C[C@@]2(C)[C@@H]3CC=C4[C@@H](C[C@H](O)C(=O)C4(C)C)[C@]3(C)C(=O)C[C@]12C`, the Potency in assay [1] is 4.65 µM (active). Further, the Potency result in assay [2] and in assay [3] was “inactive” each time.

In the case of `CO[C@H]1C[C@H](O[C@H]2CC[C@]3(C=O)[C@H]4CC[C@]5(C)[C@@H](C6=CC(=O)OC6)CC[C@]5(O)[C@@H]4CC[C@]3(O)C2)O[C@H](C)[C@H]1O`, the activation in assay [1] is -29.8%. Further, the Potency result in assay [2] and in assay [3] was “inactive” each time.

For `CO[C@H]1C[C@H](O[C@H]2CC[C@@]3(C)C(=CCC4C3CC[C@]3(C)[C@@H](C5=CC(=O)OC5)CC[C@]43O)C2)O[C@@H](C)[C@@H]1O[C@@H]1O[C@H](CO[C@@H]2O[C@H](CO)[C@@H](O)[C@H](O)[C@H]2O)[C@@H](O)[C@H](O)[C@H]1O` (some centres not stated), the activation in assay [1] is 0%. Further, the Potency entry in assay [2] and in assay [3] was “inactive” in each case.

`COC(=O)C1(C)CCC(=O)C2(C)c3c(O)cc(C(C)C)cc3C(O)C(OC(C)=O)C12` (configuration not stated): the activation in assay [1] is 22.9%. The Potency result in assay [2] and in assay [3] was “inactive” in each case.

For the molecule `CC1=CC2/C=C(\C)CCC(O)C(O)C(O)CC(=O)C23C(=O)NC(CC(C)C)C3C1C` (configuration not stated), in assay [1], the activation is -32.8%. Further, the Potency entry in assay [2] and in assay [3] was “inactive” each time.

On to `CCC(C)C1NC(=O)C2CCCN2C(=O)C(CC(C)C(=O)O)OC(=O)CCNC(=O)C(C)N(C)C(=O)C(C(C)C)N(C)C1=O` (configuration not stated) (cyclo([X3]PI[NMeV][NMeA][βAla]); configuration not given here), for which, in assay [1], the activation was -10.7%. Also, the Potency entry in assay [2] and in assay [3] was “inactive” throughout.

`CCC1C2CC3C4N(C)c5ccccc5C45CC(C2C5O)N3C1O` (configuration not stated): the activation in assay [1] is 9.82%. The Potency result in assay [2] and in assay [3] was “inactive” throughout.

For `C/C=C(\C)C(=O)O[C@H]1[C@H](OC(C)=O)[C@]2(CO)[C@H](O)[C@H](O)[C@]3(C)C(=CCC4[C@@]5(C)CC[C@H](O[C@@H]6O[C@H](C(=O)O)[C@@H](O)[C@H](O[C@@H]7OC[C@H](O)[C@H](O[C@@H]8OC[C@H](O)[C@H](O)[C@H]8O)[C@H]7O)[C@H]6O[C@@H]6O[C@H](CO)[C@@H](O)[C@H](O)[C@H]6O)C(C)(C)C5CC[C@]43C)[C@@H]2CC1(C)C` (some centres not stated), the activation in assay [1] was -3.05%. The activity change, negative = inhibition is 1.02% [at 11.2 µM] in assay [2] and 2.55% [at 11.2 µM] in assay [3].
